Reference: the supplement of paper PMC8269313
Where a name gives a salt, the structure may show the parent alone.

Tested on: 4T1
Assay: % inhibition of 4T1 cell number vs DMSO control; higher = stronger growth inhibition
Conditions: 1 µM, 3 days
In short: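 4T1-H2B-GFP mouse breast cancer cells (3000 per well, 2% FBS medium) were seeded in 96-well imaging plates on plastic, denuded lung or mCAF1 fibroblast-derived matrix, Matrigel (15 μg/mL) or 0.2% gelatin; edge wells were left unused. After 16 h, kinase inhibitors were added at 1 μM final for 3 days. Plates were formalin-fixed, DAPI-stained and imaged on an INCell Analyzer 2200, and GFP-positive nuclei were counted. Percent inhibition of cell number was calculated relative to DMSO control.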

[1] = substrate: lung fibroblast-derived matrix
[2] = substrate: mCAF1 fibroblast-derived matrix

Row | Structure (SMILES) | % inhibition of 4T1 cell number (substrate: Matrigel) [%] | % inhibition of 4T1 cell number (substrate: gelatin) [%] | % inhibition of 4T1 cell number [1] [%] | % inhibition of 4T1 cell number [2] [%] | % inhibition of 4T1 cell number (substrate: plastic) [%]
1 | O=C1NC(=O)c2c1c1c3ccccc3[nH]c1n1cncc21 [Isogranulatimide] | -41.6 | -25.6 | -7.38 | 9.11 | -78.2
2 | CCCCc1c(-c2ccc(O)cc2)[nH]c2nccnc12 [Aloisine A] | 53.4 | 38 | 1.62 | -3.45 | 48.1
3 | CC(C)[C@H](CO)Nc1nc(Nc2cccc(Cl)c2)c2ncn(C(C)C)c2n1 [Purvalanol A] | -8.87 | 15.8 | 83.6 | 40.3 | -20.5
4 | COc1cc2ncn(-c3cc(OCc4ccccc4S(C)(=O)=O)c(C#N)s3)c2cc1OC [IKK-3 Inhibitor IX] | -14.6 | -1.27 | 1.67 | 6.5 | -26.7
5 | CCC(=O)Nc1ccc2ncnc(Nc3cccc(Br)c3)c2c1 | -8.72 | -108 | -2.26 | -19.4 | -59.2
6 | CC[C@H](CO)Nc1nc(NCc2ccc(-c3ccccn3)cc2)c2ncn(C(C)C)c2n1 [CR8, (R)-Isomer] | 99.5 | 98.7 | -11.2 | 96 | 96.7
7 | NS(=O)(=O)c1ccc(N=Nc2c(O)[nH]c3ccc(Br)cc23)cc1 [Cdk2 Inhibitor II] | 14.7 | 31.6 | -5.54 | 18.1 | -9.24
8 | Oc1cccc(-c2nc(N3CCOCC3)c3oc4ncccc4c3n2)c1 | 22.6 | 4.53 | -18.2 | 70.3 | -7.68
9 | O=C(Nc1ccc(Cl)cc1)c1ccccc1NCc1ccncc1 [VEGF Receptor Tyrosine Kinase Inhibitor II] | 28.8 | -12.3 | 79.7 | 0.43 | 17.2
10 | CN(C)CCCn1cc(C2=C(c3c[nH]c4ccccc34)C(=O)NC2=O)c2ccccc21 [Bisindolylmaleimide I] | 46.6 | 41.5 | -13.3 | 13.1 | 57.2
11 | O=C(c1ccc(Nc2nccc(-c3cc4ccccc4s3)n2)cc1)N1CCC(N2CCCC2)CC1 [IKK Inhibitor VII] | 81.6 | 55.4 | -10 | 52.9 | -20.6
12 | Cc1cc2ncc(-c3ccccc3)nc2cc1C | 1.93 | 65.9 | -4.16 | 30.3 | 45.2
13 | N#C/C(=C\c1ccc(O)c(O)c1)C(=O)NCc1ccccc1 | -13.1 | 42.5 | -21.1 | 15.2 | -38
14 | c1cc(-c2cnn3cc(-c4ccc(OCCN5CCCCC5)cc4)cnc23)ccn1 [AMPK Inhibitor, Compound C] | 49.6 | 27.5 | 12.9 | 7.87 | 52.8
15 | N#Cc1c(C2CCNCC2)cc(-c2c(O)cccc2OCC2CC2)nc1N [IKK-2 Inhibitor VIII] | -23.5 | -17.9 | -4.53 | 9.43 | -39.2
16 | CCCCCCCCCCCCCCCCn1cc[n+](Cc2ccccc2)c1C [eEF-2 Kinase Inhibitor, NH125] | 81.5 | 78.5 | 52.8 | 83.2 | 93.2
17 | CCCCn1c2ccc(O)cc2c2c3c(c(-c4ccccc4Cl)cc21)C(=O)NC3=O [Wee1 Inhibitor II] | 52.6 | 63 | 15.6 | 4.43 | 57.9
18 | O=C(O)C=Cc1cc(Br)c(Br)c(Br)c1Br [Casein Kinase II Inhibitor III, TBCA] | 33.8 | 27.7 | 2.78 | 2.33 | 40.6
19 | NCCNc1ncc(C(N)=O)c(Nc2cccc(C(F)(F)F)c2)n1 [Syk Inhibitor II] | -0.528 | -84.2 | -1.24 | -23.5 | -12.4
20 | CC(C)[C@H](CO)Nc1nc(Nc2cc(N)cc(Cl)c2)c2ncn(C(C)C)c2n1 [Aminopurvalanol A] | 77.4 | 71.6 | -15.7 | 41.1 | 80.1
21 | CO[C@H]1C[C@@H]2CC[C@@H](C)[C@@](O)(O2)C(=O)C(=O)N2CCCC[C@H]2C(=O)O[C@H]([C@H](C)C[C@@H]2CC[C@@H](O)[C@H](OC)C2)CC(=O)[C@H](C)/C=C(\C)[C@@H](O)[C@@H](OC)C(=O)[C@H](C)C[C@H](C)/C=C/C=C/C=C/1C [Rapamycin] | -18.4 | -32 | -0.258 | 23.7 | -50.8
22 | CCOc1nc(NC(=O)Cc2cc(OC)ccc2OC)cc(N)c1C#N [JNK Inhibitor VIII] | -7.17 | 11.6 | -17.8 | 31.4 | -42.5
23 | N#CC(C#N)=C(N)/C(C#N)=C/c1ccc(O)cc1 | -1.44 | 52.7 | -11.6 | 11.4 | 21.1
24 | O=S(=O)(c1cccc2c(I)cccc12)N1CCCNCC1 [ML-7, Hydrochloride] | 23 | 24.2 | -1.62 | 33.6 | -7.72
25 | O=c1c(O)c(-c2ccc(O)c(O)c2)oc2cc(O)c(O)c(O)c12 [Quercetagetin] | 28.5 | 52.6 | -6.29 | 36.1 | 48.4
26 | N#CC(c1ccnc(NCCc2cccnc2)n1)c1nc2ccccc2s1 (stereo not given) [JNK Inhibitor V] | -8.79 | 6.99 | -8.74 | 52.2 | 8.02
27 | COc1ccc(-c2cnc3c(-c4ccsc4)cnn3c2)cc1 [VEGF Receptor 2 Kinase Inhibitor IV] | 8.54 | 30.6 | -18.1 | 5.85 | -14.5

Row | Structure (SMILES) | % inhibition of 4T1 cell number (substrate: Matrigel) [%] | % inhibition of 4T1 cell number (substrate: gelatin) [%] | % inhibition of 4T1 cell number [1] [%] | % inhibition of 4T1 cell number [2] [%] | % inhibition of 4T1 cell number (substrate: plastic) [%]
28 | COc1cc2ncc(-c3ccccc3)nc2cc1OC | 20.6 | 47 | -16.1 | 27.8 | 39.5
29 | O=S(=O)(NCCNC/C=C/c1ccc(Br)cc1)c1cccc2cnccc12 [H-89, Dihydrochloride] | -2.21 | 25.6 | -2.1 | 36 | -37.5
30 | CC[C@@H](CO)Nc1nc(NCc2ccc(-c3ccccn3)cc2)c2ncn(C(C)C)c2n1 [CR8, (S)-Isomer] | 99.4 | 98.9 | 60.2 | 95.8 | 96.5
31 | Cn1c2ccccc2c2c3c(c4c5ccccc5n(CCC#N)c4c21)CNC3=O | 50.9 | 67.2 | -8.31 | 34.5 | 72.7
32 | CCCC(=O)Oc1ccc2[nH]c(C(=O)c3cc4ccccc4[nH]3)cc2c1 [PDGF Receptor Tyrosine Kinase Inhibitor II] | -18.7 | -112 | -6.16 | 1.3 | -70.2
33 | Nc1[nH]nc2nnc(-c3c(-c4ccccc4)nn4ccccc34)cc12 | -37.8 | -5.47 | -14.3 | 1.41 | -58.3
34 | COc1cc(Nc2ncc3ccn(-c4cccc(CCC#N)c4)c3n2)cc(OC)c1OC [Keratinocyte Differentiation Inducer] | 91.6 | 89 | 93.7 | 97.6 | 94.4
35 | COc1cc2ncnc(Nc3cccc(Cl)c3)c2cc1OC | 19.4 | -16.6 | -4.35 | 6.77 | 36
36 | CCCOc1ccc(/C=C2/SC(=O)NC2=O)cc1 [PIM1/2 Kinase Inhibitor VI] | 16.2 | 22.9 | 2.3 | -16.9 | -1.33
37 | CC(=O)O/N=C1/C(c2c(O)[nH]c3cc(Br)ccc23)=Nc2ccccc21 [GSK-3 Inhibitor X] | -22.6 | 52.7 | -8.8 | 59.3 | 58.1
38 | C[S+]([O-])c1ccc(-c2nc(-c3ccc(F)cc3)c(-c3ccncc3)[nH]2)cc1 (stereo not given) | 28.8 | 44.4 | 99.2 | 14.9 | 23.3
39 | NC(=O)c1ccc2nc(-c3ccc(Oc4ccc(Cl)cc4)cc3)[nH]c2c1 [Chk2 Inhibitor II] | -26.7 | -10.9 | 22.1 | 21.5 | -72.4
40 | O=C1Cc2c([nH]c3ccc([N+](=O)[O-])cc23)-c2ccccc2N1 [Alsterpaullone] | 61.5 | 45.2 | -3.92 | -0.808 | 56.1
41 | CN(C)S(=O)(=O)c1ccc2c(c1)/C(=C/c1cc3c([nH]1)CCCC3)C(=O)N2 | -10.2 | 2.33 | -16.4 | -22.1 | -51.8
42 | Cc1cc(C=C2C(=O)C=CC2=O)cc(C)c1O | 32.9 | 68.1 | 10.9 | -26.2 | 32.3
43 | COc1cc2ncnc(Nc3ccc(O)c(Br)c3)c2cc1OC [JAK3 Inhibitor II] | -13.3 | -52.6 | -6.47 | 25.3 | -53.6
44 | N#CCCc1ccc2c(c1)-c1[nH]c3ccc([N+](=O)[O-])cc3c1CC(=O)N2 [Alsterpaullone, 2-Cyanoethyl] | 55.6 | 51.8 | -1.58 | 45.1 | 72.9
45 | NC(N)=NCCNS(=O)(=O)c1cccc2cnccc12 [HA 1004, Dihydrochloride] | -14.8 | -0.694 | -2.73 | -8.89 | -48.5
46 | O=c1[nH][nH]c2nnc(-c3c(-c4ccccc4)nn4ccccc34)cc12 [ERK Inhibitor II, Negative control] | -40.3 | -11.4 | -10 | 3.24 | -83.1
47 | CCN(CC)C(=O)c1ccc(Nc2nc(OCC3CCCCC3)c3[nH]cnc3n2)cc1 [Cdk2 Inhibitor IV, NU6140] | -9.76 | -12.1 | -6.34 | 80.5 | 44.3
48 | c1ccc(-c2n[nH]c3c2oc2ccccc23)cc1 | -3.87 | -77.4 | -1.95 | -3.97 | -64.2
49 | O=C1c2ccccc2-c2n[nH]c3cccc1c23 [JNK Inhibitor II] | -51.1 | -11.8 | -2.64 | 27.7 | -62.6
50 | COc1cc2ncnc(Nc3ccc(Cl)cc3Cl)c2cc1OC [Ste11 MAPKKK Activation Inhibitor] | 42 | 66.8 | 0.704 | -27.6 | 36.1
51 | Oc1ccc(-c2nc(-c3ccc(F)cc3)c(-c3ccncc3)[nH]2)cc1 | 19.2 | 56 | -2.55 | 38.9 | 30.1
52 | O=Nc1c(-c2c(O)[nH]c3cc(Br)ccc23)[nH]c2ccccc12 [GSK-3 Inhibitor IX] | -37.5 | -7.89 | -2.79 | 55.1 | 42.2
53 | Cn1c(O)c(-c2[nH]c3ccccc3c2N=O)c2ccc(Br)cc21 [GSK-3 Inhibitor IX, Control, MeBIO] | 3.95 | 2.35 | 16 | -1.76 | -22.7
54 | COc1ccc(CNc2nc(N(CCO)CCO)nc3c2ncn3C(C)C)cc1 [Cdk2 Inhibitor III] | -37 | 15.9 | 6.49 | 22 | -27.8
